From PubChem BioAssay (NCATS) come the findings set out here.

Inconclusive results are not listed. A number with no mark means an inactive call. Activity calls are given as the source filed them. Calls follow the shape of the dose curve; as a rule, active = well fitted inhibition curve with a large enough effect; inconclusive = small, poorly fitted or top-dose-only effect, or effect the other way; inactive = flat fitted curve, though single readings scatter. Residues, ends and D or L forms follow the SMILES beside them. *: point of attachment. Cbz = O=C(OCc1ccccc1)*
% is scaled to controls: 0 for no effect and ±100 for the full control effect; potency is read from the fitted curve at half-maximal effect.

The experiment in a line: Quantitative high throughput screen for delayed death inhibitors of the malarial parasite plastid, 48 hour incubation (AID 488752). Also: nearly all actives have a fitted effect of over 65% in size. To be noted: Plasmodium falciparum growth; series mostly up to 28.7 µM; activity change, negative = inhibition: at the top concentration. From the text:
NIH Molecular Libraries Probe Production Network [MLPCN]
NIH Chemical Genomics Center [NCGC]
Assay Provider: David Fidock and Eric Ekland, Columbia University
The goal of this screen is to discover new antimalarial compounds that act by inhibiting the development of the apicoplast in the malarial parasite Plasmodium falciparum. The biochemical processes that make this organelle essential for erythrocytic stage parasites are not well understood. However, antibiotics, such as azithromycin and tetracycline, which target the apicoplast translational machinery, have a potent antimalarial effect.
We have developed a cell-based assay that measures parasite growth based on the expression of an integrated copy of a firefly luciferase reporter. To detect small molecules that cause this 'delayed death' phenotype, erythrocytes infected with the luciferase-expressing parasites were incubated with compounds for either one or two generations, corresponding to 48 and 96 hours, respectively. Compounds that inhibit parasite growth in the second generation, but not the first, should be enriched in antimalarials that target the apicoplast. Growth inhibition is detected by a decrease in luciferase activity
Four microliters of culture medium (RPMI 1640 with 0.5% w/v Albumax (GIBCO), 24 mM sodium bicarbonate and 10 ug/mL gentamycin) were dispensed by a Multi-drop Combi into white solid 1536-well plates (Grenier) and 23 nL compound was added by a pin tool. Four microliters of infected erythrocytes (2% hematocrit, 0.1% parasitemia final concentration) in culture medium were dispensed and the plates incubated for 48 hours at 37 C in 5% CO2. Two microliters of luciferase detection reagent was added and luminescence was detected by a ViewLux (PerkinElmer) reader
Regarding `C[C@@]1(C2CCCC2)Cc2cc(OCC(=O)O)c(Cl)c(Cl)c2C1=O`, the “activity change, negative = inhibition” value is -6.44%. Take `O=C(N[C@@H](Cc1ccccc1)C(=O)CCl)OCc1ccccc1`: the “activity change, negative = inhibition” value is -17.6%.

Consider `COc1cc(/C=C(\C#N)C(=O)c2ccc(O)c(O)c2)cc(I)c1O`, for which the “activity change, negative = inhibition” value was 2.53%. On to `O=C(O)C1=CCCNC1`, for which the “activity change, negative = inhibition” value was -5.39%. The same measure, in the same setting: in the case of `CCN1C(=O)C=CC1=O` it was -1.62%; in that of `N#Cc1cc2nc(O)c(O)nc2cc1[N+](=O)[O-]`, 0.607%; in that of `NC(C(=O)N[C@@H]1C(=O)N2C(C(=O)O)=C(Cl)CS[C@H]12)c1ccccc1` (stereo not given in full), -1.84%. Consider `CCCCCC(O)CCCC(=O)O` (stereo not given), for which the “activity change, negative = inhibition” value was 17.4%. Take `CC(C)C[C@H](NC(=O)C1OC1C(=O)O)C(=O)NCCCCN=C(N)N` (stereo not given in full): the Potency is 5.86 µM (active). `CCCCCCCCCCCCCCSCC(=O)O`: the “activity change, negative = inhibition” value was -11.1%. For the molecule `O=C(c1ccc2c(c1)OCCO2)N1CCCCC1`, the “activity change, negative = inhibition” value was 10.3%. Same read-out and setting: in the case of `CC(=O)O[C@H]1CC2(C)[C@@H](C[C@@H](O)[C@H]3[C@@]4(C)CC[C@@H](O)[C@@H](C)[C@@H]4CC[C@@]32C)C1=C(CCC=C(C)C)C(=O)O` (stereo not given in full) it was -3.67%. With `CC(N)=NCCCC[C@@H](N)C(=O)O`, the “activity change, negative = inhibition” value was 13.5%. The same measure, in the same setting: the figure for `Cn1cc(C(=O)OCC2CCN(CCNS(C)(=O)=O)CC2)c2ccccc21` is 8.51%; for `NC(N)=NC(N)=Nc1ccccc1` it is -2.9%. Take `N[C@@H](CCC(=O)N[C@H](CSN=O)C(=O)NCC(=O)O)C(=O)O`: the “activity change, negative = inhibition” value is 0.874%. Regarding `N=S(=O)(O)Cc1noc2ccccc12`, the “activity change, negative = inhibition” value is -2.39%. Regarding `O=c1cc(-c2ccccc2)[nH]c2nc(Cl)ccc12`, the “activity change, negative = inhibition” value was 9.68%. Consider `CC(C)NCC(O)COc1ccc(CC(N)=O)cc1` (stereo not given), for which the “activity change, negative = inhibition” value is -6.99%. `CC(C)(C)c1cc(/C=C(\C#N)C(N)=S)cc(C(C)(C)C)c1O`: the Potency was 8.28 µM (active). Consider `CCCCC[C@H](CC(=O)NO)C(=O)N[C@H](C(=O)N1CCC[C@H]1CO)C(C)C`, for which the Potency was 2.94 µM (active).

In the case of `Nc1ccc(-c2nc3ccc(-c4nc5ccc(N)cc5[nH]4)cc3[nH]2)cc1`, the Potency is 0.415 µM (active). Take `c1ccc2c(c1)CC(N1CCN(c3cccc4c3OCCO4)CC1)C2`: the “activity change, negative = inhibition” value is 1.14%. In the case of `COC(=O)C(C)(N)Cc1ccc(O)cc1` (stereo not given), the “activity change, negative = inhibition” value was -4%. In the case of `CCCCS(=N)(=O)CC[C@H](N)C(=O)O` (stereo not given in full), the “activity change, negative = inhibition” value is -3.98%. Turning to `Cc1cccc(C2CN(C)CCc3c2cc(O)c(O)c3Cl)c1` (stereo not given), the “activity change, negative = inhibition” value is -95.1%. On the same count and under the same terms, the figure for `CC(N)(Cc1ccc(O)c(O)c1)C(=O)O` (stereo not given) is -1.69%; for `COc1cc(C(O)CO)ccc1O` (stereo not given) it is 0.46%; for `Cn1ccnc1` it is 1.36%. Take `C#CC(N)CCC(=O)O` (stereo not given): the “activity change, negative = inhibition” value was -9.72%. `CCCn1c(=O)c2[nH]c(-c3ccc(S(=O)(=O)O)cc3)nc2n(CCC)c1=O`: the “activity change, negative = inhibition” value is -6.88%. As to `Nc1nc2[nH]c(=O)cnc2c(=O)[nH]1`, the “activity change, negative = inhibition” value was -18.1%. Turning to `COC1(C2=NCCN2)COc2ccccc2O1` (stereo not given), the “activity change, negative = inhibition” value is -14.6%. As for `O=c1cc(O)cc(/C=C/c2ccc(O)c(O)c2)o1`, the “activity change, negative = inhibition” value was 7.83%. Turning to `NC(N)=NC(N)=Nc1cccc(Cl)c1`, the “activity change, negative = inhibition” value was -23.6%. The same measure, in the same setting: in the case of `O=C(O)C1=CCNCC1` it was -0.564%. As for `CC(C)[C@H](NC(=O)OCc1ccccc1)C(=O)N[C@H](C=O)Cc1ccccc1` (Cbz-Val-Phe-aldehyde), the Potency was 2.94 µM (active). `CC(=O)C(C)=O`: the “activity change, negative = inhibition” value is -15.1%. `Nc1ncnc2c1ncn2C1CCCC1`: the “activity change, negative = inhibition” value was -5.24%.

For `CCCc1c(OCCCOc2ccc(OCC(=O)O)cc2)ccc(C(C)=O)c1O`, the “activity change, negative = inhibition” value is 3.62%.
